High-throughput results from PubChem BioAssay.
Hits are enriched below; roughly 3.8% of the tested compounds scored in any of these assays.
TGFb inhibitor: qHTS for Inhibitors of TGF-b; HepG2 CAGA-GFP TGF-b/SMAD3 reporter, GFP fluorescence, 18 h; TGF-beta stimulated, 500 pg/mL final; actives 1.2% (n = 410,000); Potency, µM (top dose mostly 46.1 µM), without a hit: at the highest dose activity, negative = inhibition, most hits filed as inhibitors; further: on the % scale 0 is the no-effect control and ±100 the full control effect; nearly all actives have a fitted effect of over 65% in size
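Inhibition of TGF-beta-driven CAGA-GFP reporter expression in HEPG2 cells is measured by cellular GFP fluorescence after 18 h stimulation with 500 pg/mL recombinant TGF-beta in 1% FBS medium at 37 degrees C.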
A549 tox: Nrf2 qHTS screen for inhibitors: counterscreen for cytotoxicity; AID 504648, 2011; actives 0.16% (n = 390,000); Potency, µM (highest dose often 46 µM), for the others: at the highest dose activity change, negative = cytotoxicity, usual class: inhibitors; A549 ARE-Fluc cells, CellTiter-Fluor viability, 18-24 h; further: on the % scale 0 is the no-effect control and ±100 the full control effect
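A549 ARE_Fluc cells in 5% FBS OPTI-MEM were exposed to compounds in concentration-response for 18-24 h at 37 deg C. Viability was read by CellTiter-Fluor fluorescence (Ex 405/Em 525) after 30 min, before the luciferase read.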
ATXN2 expr inh: Primary qHTS for Inhibitors of ATXN expression; actives 0.72% (n = 360,000); AID 1745845, 2022; Potency, µM (doses to about 57 µM), for inactives: top-dose activity change, negative = inhibition, actives largely listed as inhibitors; HEK-293 ATXN2-luciferase reporter, luminescence, 24 h; further: on the % scale 0 is the no-effect control and ±100 the full control effect; nearly all actives have a fitted effect of over 55% in size
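qHTS (up to 57 uM final) was run with 24 h compound exposure of reporter cells at 37 °C. Each well was multiplexed: SteadyGlo luminescence measured ATXN2-luciferase expression after a fluorogenic Gly-Phe-AFC viability readout (25 uM final).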
HepG2 viability: qHTS for Inhibitors of TGF-b: Cytotox Counterscreen; HepG2 CAGA-GFP viability, ATP luminescence, 18 h; Potency, µM (top dose mostly 46.1 µM), inactives show top-dose activity change, negative = cytotoxicity, actives largely listed as cytotoxic; actives 0.76% (n = 410,000); AID 588856, 2011
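HepG2 CAGA-GFP cells (1000/well, DMEM with 1% FBS) received compound, then TGF-beta at 500 pg/mL final, and were incubated 18 hours at 37 degrees C. Viability was read by CellTiter-Glo luminescence. Media-only wells were set as complete cell-killing and DMSO as no toxicity.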
Nrf2 inh: Nrf2 qHTS screen for inhibitors; A549 ARE-Fluc reporter, luciferase luminescence, 18-24 h; Potency, µM (highest dose often 46 µM), for the others: at the highest dose activity change, negative = inhibition, actives largely listed as inhibitors; actives 2.1% (n = 360,000); further: on the % scale 0 is the no-effect control and ±100 the full control effect; nearly all actives have a fitted effect of over 60% in size
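Quantitative HTS in A549 cells stably bearing an antioxidant response element-firefly luciferase construct. Inhibition of Nrf2-driven transcription was scored by luminescence after 18-24 h of compound exposure at 37 °C.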
ATXN viability: Viability Counterscreen for Primary qHTS for Inhibitors of ATXN expression. S2 cells (HEK-293 line with an ATXN2-luciferase reporter) viability, CellTiter-Fluor protease fluorescence, 24 h. Potency, µM (highest dose often 56.7 µM), hits mostly cytotoxic. actives 0.49% (n = 400,000); further: nearly all actives have a fitted effect of over 40% in size
Active calls of the source: *; i = inactive; ? = inconclusive; / = not tested or not shown. The call rests on the fitted dose curve; in most records, active means well fitted curve in the direction sought with a large enough effect; inconclusive means small, poorly fitted or top-dose-only effect, or another doubt; inactive means no such curve, though single readings can be large; an effect the other way counts as inactive or inconclusive. Potency means the concentration at half of the fitted maximal effect.

SMILES | TGFb inhibitor | A549 tox | ATXN2 expr inh | HepG2 viability | Nrf2 inh | ATXN viability
C[C@H]1CN(C2CCCCC2)C(=O)[C@@H]1CC(=O)NCc1ccccc1 | ? | 0% | 0% | -2% | 2% | i
C/C(=N\NC(=O)CSCc1ccc(Cl)cc1)c1ccc2c(c1)OCCO2 | -4% | -7% | -19% | -3% | 16µM* | i
CCN(CCO)Cc1csc2ccc(Br)cc12 | 37% | -2% | -9% | -1% | 21% | i
CCN(C(=O)Cn1cnc2onc(-c3ccc(F)cc3)c2c1=O)c1cc(C)ccc1C | 26% | -3% | -3% | 1% | -2% | i
Cc1ccc(NC(=O)c2ccc3oc(=O)c(S(=O)(=O)c4ccccc4)cc3c2)cc1C | -4% | -6% | -1% | -95% | 7% | i
CCC1(C2CCN(C(=O)c3cc4ccccc4o3)CC2)NC(=O)N(CCc2scnc2C)C1=O (stereo not drawn) | / | / | / | / | / | i
NC(=O)C1=C[C@@H](c2csc3ccccc23)C[C@@H](OCCCCO)O1 | -11% | -2% | 2% | -6% | 6% | i
O=C(OCC#CCSc1nnc(-c2cccc3ccccc23)o1)c1cccc(C(F)(F)F)c1 | / | 0% | / | / | 8% | /
O=C(c1ccc(N2CCCC2)c([N+](=O)[O-])c1)N1CCN(CCO)CC1 | -3% | 1% | -3% | 7.9µM* | 24% | i
O=C(C=Cc1ccccn1)c1ccccc1 | 6.3µM* | -3% | ? | 10µM* | ? | /
CCN(CC)CCNC(=O)c1ccc(NC(=O)c2cn(-c3ccccc3)nc2-c2cccs2)cc1 | ? | 15% | ? | 11µM* | -4% | /
O=C(c1ccc(Sc2cccc(Cl)c2)c([N+](=O)[O-])c1)N1CCN(c2ccccn2)CC1 | 0% | -12% | / | -1% | 16µM* | i
COc1ccc(-n2nc3c(N4CCCC(C(=O)NCCc5ccccc5C)C4)nnc(C)c3c2C)cc1 (stereo not drawn) | ? | -30% | ? | -52% | ? | /
O=C(CCl)Nc1ccc(-c2ccccc2)cc1 | ? | -17% | / | 11µM* | ? | 10µM*
CCN1CCN(Cc2ccc(NC(=O)c3cc(NC(=O)c4cnn(-c5ccccc5)c4N)cc(OC)c3)cc2C(F)(F)F)CC1 | ? | 0% | ? | -79% | -10% | 25µM*
Cc1noc(C)c1S(=O)(=O)N(C)C[C@H]1Oc2ccc(NC(=O)CCC(F)(F)F)cc2C(=O)N([C@H](C)CO)C[C@@H]1C | ? | 1% | 3% | -22% | 6% | i
O=C(Nc1ccc(Cl)cc1)N1CCN(c2ccc3nnc(-c4ccccc4)n3n2)CC1 | 3% | -22% | -18% | -31% | 26µM* | i
CC1(C)CC(NC(=O)c2cccc(S(=O)(=O)N(Cc3ccccc3)c3ccccc3)c2)CC(C)(C)N1 | ? | -4% | ? | 14µM* | 11% | ?
CCCCCCSc1cc(-c2nc3cc(C)ccn3c2NCCCC)ccc1OC | ? | -20% | ? | -50% | ? | /
Cc1nn(C(C)C)c(C)c1CN1CCC(C(=O)Nc2cccc(-c3cccc(F)c3)c2)CC1 | ? | ? | -36% | 11µM* | 4% | i
Cc1cccc(C)c1NC(=O)c1nc(S(=O)(=O)Cc2ccccc2F)ncc1Cl | ? | / | / | -100% | / | /
COc1ccccc1C(=O)NCCn1cc(SCC(=O)Nc2ccccc2F)c2ccccc21 | -16% | -21% | ? | -24% | 23µM* | ?
C(=N\Nc1nc2ccccc2[nH]1)/c1ccc2c(c1)OCCO2 | ? | ? | / | -53% | 2.6µM* | i
Cc1ccc(NC(=O)C2=C(c3ccccc3)S(=O)(=O)CCS2(=O)=O)cc1 | 3.5µM* | ? | ? | 7.1µM* | 21µM* | 11µM*
Cc1nc(N2CCCCC2)c2c(C)c(C(=O)Nc3cccc(C(F)(F)F)c3)sc2n1 | 1% | -12% | / | 2% | 23µM* | ?
SMILES | TGFb inhibitor | A549 tox | ATXN2 expr inh | HepG2 viability | Nrf2 inh | ATXN viability
COC(=O)CC1C(=O)NCCN1C(=O)c1cc(OC)c(OC)cc1OC (stereo not drawn) | -6% | -2% | / | -7% | 8% | i
Cc1ccc(Cn2c(CN(C)Cc3ccccc3)nc3c2c(=O)n(C)c(=O)n3C)cc1 | 0% | / | -8% | 5% | -12% | i
CC(=O)N1c2ccc(S(=O)(=O)N3CCC(C(=O)N4CCN(c5ccccc5F)CC4)CC3)cc2CC1C (stereo not drawn) | -3% | 2% | -33% | -1% | ? | i
Fc1cccc(-c2cc3nc4c(c(N5CCC6(CC5)OCCO6)n3n2)CCCC4)c1 | -4% | -4% | 43% | 4% | 14% | i
O=C(Nc1cccc(C(=O)O)c1)/C(=C\c1ccc(F)cc1)NC(=O)c1ccco1 | 3% | 4% | 3% | 1% | 27% | i
Cc1nn(C(C)C(=O)N/N=C/c2ccc(N(C)C)cc2)c(C)c1[N+](=O)[O-] (stereo not drawn) | -15% | 2% | -5% | 9% | -12% | ?
COc1ccc(OC)c(NC(=O)Cn2cc(C=O)c3ccccc32)c1 | 10µM* | -6% | -7% | -30% | -10% | i
COc1ccc([C@@H]2CC(=O)[C@@H]3CN(S(=O)(=O)c4ccc(C)cc4)[C@H](c4ccccc4)C[C@@H]3N2S(=O)(=O)c2ccccc2)cc1 | 2% | / | -8% | -12% | / | i
O=C(COc1ccccc1)N[C@@H]1c2ccccc2CC[C@@H]1OCc1ccccc1 | -27% | 5% | -3% | -16% | -13% | i
O=C(CSc1ncc(-c2ccc(F)cc2)n1Cc1ccco1)Nc1nccs1 | -1% | -2% | 3% | -77% | -10% | i
CCN(CC)c1ccc2cc(NC(=O)CCC(=O)O)c(=O)oc2c1 | 12% | ? | 7.9µM* | -27% | 12µM* | /
COc1cc2ccccc2cc1C(=O)N1CC(C)CC(C)C1 (stereo not drawn) | -16% | -14% | -21% | 7% | 12µM* | i
O=S(=O)(c1ccc2c(c1)C(=NO)c1cc(S(=O)(=O)N3CCCCC3)ccc1-2)N1CCCCC1 | ? | ? | 3.5µM* | 1.8µM* | ? | 3.5µM*
COc1ccc(NC(=O)COC(=O)C(NC(=O)c2ccc(C)cc2)C(C)C)cn1 (stereo not drawn) | -1% | -1% | 4% | -2% | 0% | ?
Cc1cccc(C)c1OCC(=O)Nc1cccc(S(=O)(=O)N2CCCC2)c1 | -15% | -13% | -16% | 0% | 15µM* | i
CCO[C@@H]1OC(C(=O)NCc2ccccc2)=C[C@H](c2csc3ccccc23)[C@H]1CCCO | ? | -3% | ? | -3% | -23% | ?
CCOc1cc(NC(=O)c2ccco2)c(OCC)cc1NC(=O)c1cc(OC)c(OC)c(OC)c1 | 11% | -4% | -32% | -15% | 18µM* | i
CC1=CC(=O)N(c2ccc(C)cc2)C1c1ccc(Cl)cc1 (stereo not drawn) | 1% | 16% | 3% | -1% | 7% | i
CCOC(=O)C1C(=O)C=C(c2cccc(NS(C)(=O)=O)c2)CC1c1ccco1 (stereo not drawn) | -14% | -1% | -21% | -18% | -9% | i
